Activity calls are given as the source filed them.

The test system of experiment [1] is PRMT1 (protein arginine N-methyltransferase 1). In words: small molecules binding arginine methyltransferase PRMT1 – biochemical, small-molecule microarray, 635 nm fluorescence, primary screen (AID 1088).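 Also: binding of Prmt1 protein to compounds spotted on small-molecule microarray slides.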 The conditions noted are these: higher = more signal.
A short description of experiment [2]: growth effects on S. cerevisiae YJM789 – YJM789 clinical isolate, OD600, 24 h, basal, primary screen (AID 1089).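 Also: growth of clinical yeast isolate S. cerevisiae YJM 789 seeded 1000 cells per well; test concentration not given here.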 The settings on record: higher = more signal, called active from +8 up or from −8 down.
Experiment [3] can be described thus: S. pombe growth modifiers, basal conditions – strain 972, OD600, 24 h, no modulator, primary screen (AID 1090).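 Also: basal condition with compound alone and no growth modifier present; test concentration not given here.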 The settings on record: S. pombe 972 growth, higher = more signal, called active from +8 up or from −8 down.
The nature of experiment [4]: budding yeast growth modifiers under rapamycin – strain BY4716, OD600, 96 h, primary screen (AID 1091). Also: test concentration not given here. The settings on record: S. cerevisiae BY4716 + rapamycin, higher = more signal, called active from +8 up or from −8 down.
For experiment [5], the target named is Torsin-1A-interacting protein 2 (Homo sapiens) (UniProt Q8NFQ8). In words: small molecules binding lysate-expressed LULL1 – cell lysate, human LULL1 lysate, 635/667 nm fluorescence, primary screen (AID 1092).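 Also: probe is lysate of COS7 cells overexpressing human LULL1; score merges per-feature 667 nm fluorescence with signal-to-noise.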 The conditions noted are these: small-molecule microarray, hLULL1 lysate binding, 635 nm fluorescence; higher = more signal.
Torsin-1A-interacting protein 2 (Homo sapiens), sequence (Q8NFQ8 whole entry, looked up): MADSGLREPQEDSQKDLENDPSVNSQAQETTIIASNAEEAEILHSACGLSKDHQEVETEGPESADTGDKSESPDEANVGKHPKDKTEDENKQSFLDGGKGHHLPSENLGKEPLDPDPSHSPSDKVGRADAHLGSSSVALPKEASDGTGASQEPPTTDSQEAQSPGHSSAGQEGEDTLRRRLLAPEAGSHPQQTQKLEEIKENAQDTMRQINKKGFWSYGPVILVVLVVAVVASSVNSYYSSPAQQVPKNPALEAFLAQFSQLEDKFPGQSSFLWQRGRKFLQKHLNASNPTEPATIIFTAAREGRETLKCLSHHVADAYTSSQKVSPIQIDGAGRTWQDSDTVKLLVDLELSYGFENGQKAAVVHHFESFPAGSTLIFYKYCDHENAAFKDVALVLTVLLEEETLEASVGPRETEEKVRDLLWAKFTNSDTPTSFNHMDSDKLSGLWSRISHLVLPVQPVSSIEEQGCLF
The nature of experiment [6]: optical density change of DRC41 E. coli – strain DRC41, OD650, 24 h, E. coli filamentation project, primary screen (AID 1093).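 Also: MC1000 strain lacking acrAB efflux and sulA so SOS filamentation is blocked; test concentration not given here.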 The conditions noted are these: E. coli DRC41 growth, higher = more signal, called active from +8 up or from −8 down.
Experiment [7] is described as follows: probe aLefty2 binding to arrayed compounds – biochemical, biotinylated probe, 635/667 nm fluorescence, primary screen (AID 1094).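 Also: score merges spot fluorescence near 667 nm with spot signal-to-noise ratio.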 The settings on record: small-molecule microarray, higher = more signal.
The subject of experiment [8] is Noggin (protein binding on small-molecule microarray). In words: small molecules binding Noggin protein – biochemical, 635/667 nm fluorescence, primary screen (AID 1095).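 Also: score merges 667 nm feature fluorescence with signal to noise over triplicate slides.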 The settings on record: 635 nm fluorescence, higher = more signal.
For experiment [9], the target named is Neurogenic locus notch homolog protein 3 (Homo sapiens) (UniProt Q9UM47). In words: small molecules binding NOTCH3 protein – biochemical, 635/667 nm fluorescence, primary screen (AID 1096). The conditions noted are these: small-molecule microarray, 635 nm fluorescence, higher = more signal.
Neurogenic locus notch homolog protein 3 (Homo sapiens), sequence (Q9UM47 whole entry, looked up): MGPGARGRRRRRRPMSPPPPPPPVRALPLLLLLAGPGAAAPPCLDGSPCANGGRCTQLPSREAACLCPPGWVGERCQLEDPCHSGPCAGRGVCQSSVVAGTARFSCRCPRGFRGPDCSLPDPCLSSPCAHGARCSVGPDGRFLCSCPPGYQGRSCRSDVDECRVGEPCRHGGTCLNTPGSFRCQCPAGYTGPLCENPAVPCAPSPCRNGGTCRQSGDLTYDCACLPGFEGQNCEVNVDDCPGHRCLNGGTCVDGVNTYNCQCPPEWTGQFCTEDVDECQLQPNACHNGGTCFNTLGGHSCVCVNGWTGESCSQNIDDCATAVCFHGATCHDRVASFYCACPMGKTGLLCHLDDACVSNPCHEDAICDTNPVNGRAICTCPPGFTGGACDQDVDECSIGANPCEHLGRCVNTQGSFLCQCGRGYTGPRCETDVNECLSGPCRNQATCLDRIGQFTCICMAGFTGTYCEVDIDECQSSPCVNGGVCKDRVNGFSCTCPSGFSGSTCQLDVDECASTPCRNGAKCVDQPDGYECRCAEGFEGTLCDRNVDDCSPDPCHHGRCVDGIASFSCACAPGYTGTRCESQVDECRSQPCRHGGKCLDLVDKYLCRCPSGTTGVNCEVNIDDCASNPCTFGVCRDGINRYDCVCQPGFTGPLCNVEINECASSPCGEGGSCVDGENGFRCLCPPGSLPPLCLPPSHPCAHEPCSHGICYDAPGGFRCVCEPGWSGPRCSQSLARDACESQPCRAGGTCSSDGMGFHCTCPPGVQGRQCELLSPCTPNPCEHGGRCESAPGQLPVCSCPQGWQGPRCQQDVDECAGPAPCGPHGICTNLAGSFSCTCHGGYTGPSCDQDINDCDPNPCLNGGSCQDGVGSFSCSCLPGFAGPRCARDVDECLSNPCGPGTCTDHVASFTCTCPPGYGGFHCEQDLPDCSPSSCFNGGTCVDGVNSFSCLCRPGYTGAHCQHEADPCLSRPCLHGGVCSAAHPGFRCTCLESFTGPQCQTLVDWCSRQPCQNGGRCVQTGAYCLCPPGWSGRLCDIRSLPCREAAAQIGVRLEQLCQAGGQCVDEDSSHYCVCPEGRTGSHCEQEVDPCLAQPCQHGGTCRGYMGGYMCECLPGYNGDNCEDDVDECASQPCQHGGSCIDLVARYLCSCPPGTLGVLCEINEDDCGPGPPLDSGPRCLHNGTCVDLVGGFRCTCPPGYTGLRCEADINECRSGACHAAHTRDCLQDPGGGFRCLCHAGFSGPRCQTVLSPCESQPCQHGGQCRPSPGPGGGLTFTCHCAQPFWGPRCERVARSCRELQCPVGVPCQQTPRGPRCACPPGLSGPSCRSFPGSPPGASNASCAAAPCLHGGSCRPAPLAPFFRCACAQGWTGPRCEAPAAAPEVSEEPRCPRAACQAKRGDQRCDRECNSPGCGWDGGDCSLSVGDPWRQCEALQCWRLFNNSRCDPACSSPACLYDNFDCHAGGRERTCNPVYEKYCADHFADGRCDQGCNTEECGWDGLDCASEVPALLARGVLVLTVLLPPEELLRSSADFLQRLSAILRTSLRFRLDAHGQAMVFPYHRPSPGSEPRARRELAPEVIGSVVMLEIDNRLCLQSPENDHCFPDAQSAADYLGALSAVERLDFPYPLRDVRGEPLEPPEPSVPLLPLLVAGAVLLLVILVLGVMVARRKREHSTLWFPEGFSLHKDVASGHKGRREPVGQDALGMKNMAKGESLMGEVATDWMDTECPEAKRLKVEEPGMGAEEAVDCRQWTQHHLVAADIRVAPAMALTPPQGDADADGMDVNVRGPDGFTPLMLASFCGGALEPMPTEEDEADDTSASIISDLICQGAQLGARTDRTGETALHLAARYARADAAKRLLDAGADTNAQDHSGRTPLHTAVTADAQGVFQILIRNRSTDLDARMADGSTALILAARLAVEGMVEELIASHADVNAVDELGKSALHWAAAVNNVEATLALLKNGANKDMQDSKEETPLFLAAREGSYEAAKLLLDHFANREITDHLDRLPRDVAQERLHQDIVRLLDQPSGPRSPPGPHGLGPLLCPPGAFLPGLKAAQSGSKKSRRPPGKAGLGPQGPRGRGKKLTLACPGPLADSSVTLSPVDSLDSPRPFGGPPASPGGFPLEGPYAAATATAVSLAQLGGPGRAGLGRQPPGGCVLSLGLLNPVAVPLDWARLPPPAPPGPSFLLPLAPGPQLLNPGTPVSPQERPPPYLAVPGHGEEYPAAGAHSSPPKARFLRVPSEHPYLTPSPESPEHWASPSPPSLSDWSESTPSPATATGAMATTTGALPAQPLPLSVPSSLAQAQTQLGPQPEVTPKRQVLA
Experiment [10] is described as follows: probe aEGFR binding to arrayed compounds – biochemical, biotinylated probe, 635/667 nm fluorescence, primary screen (AID 1097).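 Also: probe is a biotinylated anti-EGFR antibody binding compounds printed on slides; score combines fluorescence near 667 nm and signal to noise of each spot.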 The settings on record: small-molecule microarray, higher = more signal.
Experiment [11] deals with Plasmodium falciparum Sir2 (PF13_0152, Sir2A). In words: Plasmodium falciparum Sir2A binding compounds – biochemical, small-molecule microarray, 635 nm fluorescence, primary screen (AID 1098).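 Also: score merges spot fluorescence intensity with its signal-to-noise ratio.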 The conditions noted are these: fluorescence 635 nm, higher = more signal.
Experiment [12] is described as follows: probe aDKK1 binding to arrayed compounds – biochemical, biotinylated probe, 635/667 nm fluorescence, primary screen (AID 1099).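 Also: score merges 667nm spot fluorescence with signal to noise across triplicate slides; reference of the scale not given here.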 The conditions noted are these: small-molecule microarray, higher = more signal.
Experiment [13] in a line: probe aCHRDL2 binding to arrayed compounds – biochemical, biotinylated probe, 635/667 nm fluorescence, primary screen (AID 1100). The conditions noted are these: small-molecule microarray, higher = more signal.
Experiment [14] can be described thus: change in splice reporter luminescence, either direction, cell-based, HEK293, spliceosome inhibition project, primary screen (AID 1101).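 Also: HEK293 cells carrying a splicing-competent luciferase reporter gene; test concentration not given here.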 The settings on record: HEK293 splicing luciferase reporter, 24 h, higher = more signal, called active from +8 up or from −8 down. On the technique in general: In a reporter assay the amount or activity of a reporter protein is the signal.

Experiment [15] has as its target Fibroblast growth factor 10 (Homo sapiens) (UniProt O15520). In words: compounds binding fibroblast growth factor 10 – biochemical, small-molecule microarray, 635 nm fluorescence, primary screen (AID 1102). The settings on record: FGF10 binding, fluorescence 635 nm, higher = more signal.
Experiment [16] concerns glycogen synthase kinase-3 (GSK3A per assay name; protocol says GSK3B). In words: compounds binding glycogen synthase kinase-3 – biochemical, small-molecule microarray, 635 nm fluorescence, GSK3A, primary screen (AID 1103). Also: the record names both GSK3A and GSK3B. The conditions noted are these: fluorescence 635 nm, higher = more signal.
Experiment [17] concerns the target Epidermal growth factor receptor (Homo sapiens) (UniProt P00533). Description: compounds binding epidermal growth factor receptor – biochemical, small-molecule microarray, 635 nm fluorescence, primary screen (AID 1104).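 Also: score merges 667 nm emission intensity with spot signal to noise over triplicate slides.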 The settings on record: EGFR binding, higher = more signal.
The target in experiment [18] is Follistatin-related protein 3 (Homo sapiens) (UniProt O95633). Description: compounds binding follistatin-related protein 3 – biochemical, small-molecule microarray, 635 nm fluorescence, primary screen (AID 1105).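 Also: score merges emission near 667 nm and signal to noise per printed spot across three slides.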 The settings on record: FSTL3 binding, higher = more signal.
Follistatin-related protein 3 (Homo sapiens), sequence (O95633 whole entry, looked up): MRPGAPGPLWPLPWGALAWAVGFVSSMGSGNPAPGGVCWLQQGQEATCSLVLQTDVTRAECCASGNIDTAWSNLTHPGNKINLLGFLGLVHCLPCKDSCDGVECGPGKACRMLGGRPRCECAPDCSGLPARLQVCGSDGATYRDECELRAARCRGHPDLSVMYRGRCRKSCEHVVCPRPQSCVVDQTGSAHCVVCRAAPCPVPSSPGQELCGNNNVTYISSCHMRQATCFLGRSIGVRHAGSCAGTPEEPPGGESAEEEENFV
Experiment [19] deals with Dickkopf-related protein 1 (Homo sapiens) (UniProt O94907). Description: small molecules binding DKK1 protein – biochemical, small-molecule microarray, 635 nm fluorescence scan, primary screen (AID 1106).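 Also: score merges emission near 667 nm with signal to noise over three replicate slides.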 The conditions noted are these: higher = more signal.
Dickkopf-related protein 1 (Homo sapiens), sequence (O94907 whole entry, looked up): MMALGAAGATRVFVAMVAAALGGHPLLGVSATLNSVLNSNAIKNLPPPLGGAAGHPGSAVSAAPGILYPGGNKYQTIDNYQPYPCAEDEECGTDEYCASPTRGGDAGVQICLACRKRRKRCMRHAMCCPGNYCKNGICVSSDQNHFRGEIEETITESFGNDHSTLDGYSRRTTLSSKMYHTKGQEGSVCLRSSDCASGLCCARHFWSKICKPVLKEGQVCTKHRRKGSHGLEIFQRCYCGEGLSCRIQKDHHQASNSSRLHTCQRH
The test system of experiment [20] is Inhibin beta A chain (activin A). In words: small molecules binding activin A – biochemical, small-molecule microarray, 635 nm fluorescence scan, primary screen (AID 1107).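 Also: mouse activin A protein probed at 4.33 µg/mL on printed slides; score merges bound-protein fluorescence near 667 nm with spot signal-to-noise.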 The settings on record: INHBA, higher = more signal.

Epidermal growth factor receptor (Homo sapiens), sequence (P00533 whole entry, looked up): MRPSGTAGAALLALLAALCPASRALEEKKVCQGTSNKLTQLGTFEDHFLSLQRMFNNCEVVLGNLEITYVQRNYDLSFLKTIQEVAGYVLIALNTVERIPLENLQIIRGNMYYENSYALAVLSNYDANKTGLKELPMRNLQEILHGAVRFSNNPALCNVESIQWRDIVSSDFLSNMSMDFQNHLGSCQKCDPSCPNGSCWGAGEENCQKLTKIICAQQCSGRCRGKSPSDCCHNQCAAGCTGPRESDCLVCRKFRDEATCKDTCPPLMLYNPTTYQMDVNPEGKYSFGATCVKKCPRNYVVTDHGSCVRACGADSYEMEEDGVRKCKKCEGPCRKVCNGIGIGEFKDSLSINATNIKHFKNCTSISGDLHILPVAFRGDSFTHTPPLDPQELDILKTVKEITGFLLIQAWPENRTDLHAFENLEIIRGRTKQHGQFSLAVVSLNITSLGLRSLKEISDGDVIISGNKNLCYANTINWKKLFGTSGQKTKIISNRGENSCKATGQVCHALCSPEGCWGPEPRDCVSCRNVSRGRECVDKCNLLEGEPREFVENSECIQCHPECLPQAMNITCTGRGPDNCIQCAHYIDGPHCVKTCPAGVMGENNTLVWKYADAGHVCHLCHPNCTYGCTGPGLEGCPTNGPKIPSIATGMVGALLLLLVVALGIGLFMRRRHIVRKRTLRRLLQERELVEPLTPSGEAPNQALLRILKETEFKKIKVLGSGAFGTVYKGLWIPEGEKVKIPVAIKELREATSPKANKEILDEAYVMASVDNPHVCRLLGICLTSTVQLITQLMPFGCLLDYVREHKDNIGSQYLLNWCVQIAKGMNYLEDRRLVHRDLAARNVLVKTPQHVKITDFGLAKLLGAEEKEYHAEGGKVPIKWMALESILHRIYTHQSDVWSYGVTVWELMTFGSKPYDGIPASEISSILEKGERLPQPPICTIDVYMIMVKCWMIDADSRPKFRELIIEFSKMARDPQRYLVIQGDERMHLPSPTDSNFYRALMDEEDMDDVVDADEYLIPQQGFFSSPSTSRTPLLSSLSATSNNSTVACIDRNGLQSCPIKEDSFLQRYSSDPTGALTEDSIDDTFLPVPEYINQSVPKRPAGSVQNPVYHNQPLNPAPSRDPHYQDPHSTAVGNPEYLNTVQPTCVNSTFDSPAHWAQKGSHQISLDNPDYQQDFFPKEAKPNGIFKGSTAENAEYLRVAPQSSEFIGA
Fibroblast growth factor 10 (Homo sapiens), sequence (O15520 whole entry, looked up): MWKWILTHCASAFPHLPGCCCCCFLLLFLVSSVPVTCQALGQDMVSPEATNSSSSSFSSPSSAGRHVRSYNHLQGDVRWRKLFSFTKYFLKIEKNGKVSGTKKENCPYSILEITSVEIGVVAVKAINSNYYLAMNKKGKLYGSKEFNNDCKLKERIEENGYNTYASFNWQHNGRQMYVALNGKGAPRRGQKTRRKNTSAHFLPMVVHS

As to `CCOC(=O)[C@H](CC(C)C)NC(=O)CCC1CC(OC(=O)NCc2cccc3ccccc23)CC2(CCCC(COC(=O)NCCC(C)C)O2)O1` (stereo not given in full), the composite z-score in experiment [1] is 0.554; in experiment [5] it was 0.691; in experiment [7], -0.221; in experiment [8], 0.543; in [9] it was 0.144; in experiment [10] it was 0.0031. Besides, the composite z-score in experiment [11] is 1.49; in [12], -0.203; in experiment [13] it was -0.196; in experiment [15], 0.335; in [16], -0.229; in [17] it was 0.59. Moreover, the composite z-score in experiment [18] was 0.728; in experiment [19], 0.418; in [20], 0.203. The z-score in experiment [2] was -3.9 (inactive); in [3], -2.7 (inactive); in [4] it was -1.89 (inactive); in experiment [6] it was -0.77 (inactive); in [14], -2.95 (inactive).
Consider `CCOC(=O)[C@H](CC(C)C)NC(=O)CCC1CC(OC(=O)NCc2ccc3c(c2)OCO3)CC2(CCCC(COC(=O)NCC3CCCCC3)O2)O1` (stereo not given in full), for which the composite z-score in experiment [1] was 1.24; in experiment [5], 1.49; in experiment [7] it was -0.323; in [8], 0.553; in [9], 1.09; in experiment [10] it was -0.109. Also, the composite z-score in experiment [11] is 0.74; in experiment [12], -0.209; in experiment [13] it was -0.62; in experiment [15], 0.651; in [16] it was 0.532; in [17] it was 0.379. Also, the composite z-score in experiment [18] is 1.22; in experiment [19], 0.681; in experiment [20] it was -0.0703. For the same compound, the z-score in [2] was 0.192 (inactive); in experiment [3], -0.0848 (inactive); in experiment [4] it was -0.113 (inactive); in experiment [6] it was 0.409 (inactive); in [14], -0.266 (inactive).
As for `CC(=O)OC[C@H]1O[C@@H](ON=C(C)CCN2CCCc3nc(C)c(C)cc32)[C@H](OC(C)=O)[C@@H](OC(C)=O)[C@@H]1OC(C)=O`, the composite z-score in experiment [1] was 1.55; in [5], 0.993; in [7], -0.136; in [8], 0.952; in [9], 1.11; in experiment [10], 0.0781. Besides, the composite z-score in experiment [11] is 0.541; in [12], -0.132; in [13], -0.638; in experiment [15], 1.03; in experiment [16], 1.29; in experiment [17] it was 0.804. Also, the composite z-score in experiment [18] was 1.26; in experiment [19], 0.855; in experiment [20] it was -0.263. Further, the z-score was 0.215 (inactive) in experiment [2]; 0.0313 (inactive) in experiment [3]; 0.427 (inactive) in experiment [4]; -0.722 (inactive) in [6]; -0.548 (inactive) in [14].
Turning to `CCc1cc2c(nc1CC)CCN(CCC(C)=NO[C@H](C)c1cn([C@@H]3COC[C@H]3O)nn1)C2`, the composite z-score in experiment [1] was -0.104; in experiment [5], -0.179; in [7], -0.0936; in experiment [8], 0.0613; in [9], 0.551; in [10], 0.0004. The composite z-score in [11] was 0.346; in [12] it was -0.156; in experiment [13] it was -0.334; in [15] it was 0.189; in [16] it was 0.229; in experiment [17] it was 0.545. For the same compound, the composite z-score in experiment [18] worked out at 0.433; in experiment [19], 0.611; in [20], 0.468. For the same compound, the z-score is 0.485 (inactive) in experiment [2]; 0.308 (inactive) in experiment [3]; 0.668 (inactive) in [4]; -0.216 (inactive) in [6]; 0.212 (inactive) in experiment [14].
On to `COC(=O)CC=C[C@@H](C)[C@@H](C=NOC[C@@H](O)[C@H]1O[C@@H]2OC(C)(C)O[C@@H]2[C@H]1O)NS(=O)(=O)c1ccc(C)cc1`, for which the composite z-score in experiment [1] is 0.601; in experiment [5], 0.308; in experiment [7] it was 0.0528; in [8] it was 0.974; in experiment [9], 0.638; in experiment [10] it was -0.0553. Besides, the composite z-score was 0.698 in experiment [11]; -0.251 in experiment [12]; -0.614 in experiment [13]; 0.504 in experiment [15]; 0.471 in [16]; 0.419 in [17]. In addition, the composite z-score was 0.427 in [18], 0.653 in [19] and -0.0684 in [20]. For the same compound, the z-score in experiment [2] is -0.684 (inactive); in [3], -0.137 (inactive); in experiment [4] it was -0.408 (inactive); in experiment [6], 0.445 (inactive); in experiment [14], 0.318 (inactive).

The values above are taken from PubChem BioAssay.
